# Experimental data taken from ChEMBL document CHEMBL1961873, “Compounds: GSK PKIS; Assays: Nanosyn kinase panel” (2012).
# How the values were obtained:
# [1] = test system: Epidermal growth factor receptor (Homo sapiens), P00533 [T790M]; details: at 1 µM
# [2] = test system: Epidermal growth factor receptor (Homo sapiens), P00533 [L858R,T790M]; details: at 0.1 µM
# [3] = test system: Epidermal growth factor receptor (Homo sapiens), P00533 [L858R,T790M]; details: at 1 µM
# [4] = biological target: Ephrin type-A receptor 2 (Homo sapiens) (UniProt P29317); details: at 0.1 µM
# [5] = biological target: Ephrin type-A receptor 2 (Homo sapiens) (UniProt P29317); details: at 1 µM
# [6] = biological target: T1, Ephrin type-A receptor 3 (Homo sapiens) (UniProt P29320); details: at 0.1 µM
# T1 sequence (whole entry): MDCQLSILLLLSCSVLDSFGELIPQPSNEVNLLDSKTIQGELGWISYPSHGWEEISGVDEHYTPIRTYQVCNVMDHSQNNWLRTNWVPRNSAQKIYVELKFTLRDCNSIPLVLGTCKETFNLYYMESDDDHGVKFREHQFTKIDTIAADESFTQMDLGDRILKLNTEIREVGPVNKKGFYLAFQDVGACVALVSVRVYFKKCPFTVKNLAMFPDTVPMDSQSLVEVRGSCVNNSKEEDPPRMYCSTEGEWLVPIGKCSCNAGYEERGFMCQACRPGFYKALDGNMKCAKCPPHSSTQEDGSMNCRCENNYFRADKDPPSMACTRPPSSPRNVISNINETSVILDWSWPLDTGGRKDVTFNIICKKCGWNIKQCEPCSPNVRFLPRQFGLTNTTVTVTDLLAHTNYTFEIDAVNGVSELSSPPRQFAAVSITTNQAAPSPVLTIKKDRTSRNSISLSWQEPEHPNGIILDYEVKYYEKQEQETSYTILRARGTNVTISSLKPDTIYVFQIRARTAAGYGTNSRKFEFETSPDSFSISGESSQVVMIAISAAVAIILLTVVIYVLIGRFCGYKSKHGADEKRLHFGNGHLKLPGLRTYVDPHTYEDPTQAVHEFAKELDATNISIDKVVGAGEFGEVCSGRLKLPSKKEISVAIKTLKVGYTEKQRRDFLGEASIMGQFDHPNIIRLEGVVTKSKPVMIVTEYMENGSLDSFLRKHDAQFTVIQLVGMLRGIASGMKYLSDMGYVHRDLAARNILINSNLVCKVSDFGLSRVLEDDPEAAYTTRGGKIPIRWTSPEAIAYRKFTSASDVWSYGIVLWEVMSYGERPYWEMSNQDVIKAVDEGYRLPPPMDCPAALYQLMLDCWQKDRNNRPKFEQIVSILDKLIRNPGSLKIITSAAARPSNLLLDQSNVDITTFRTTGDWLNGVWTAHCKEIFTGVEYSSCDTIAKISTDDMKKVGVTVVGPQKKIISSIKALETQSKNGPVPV
# [7] = biological target: T1, Ephrin type-A receptor 3 (Homo sapiens); details: at 1 µM
# [8] = biological target: Ephrin type-A receptor 4 (Homo sapiens) (UniProt P54764); details: at 0.1 µM
# [9] = biological target: Ephrin type-A receptor 4 (Homo sapiens) (UniProt P54764); details: at 1 µM
# [10] = biological target: T2, Ephrin type-B receptor 2 (Homo sapiens) (UniProt P29323); details: at 0.1 µM;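 also: reported as mean inhibition of EPHB2, from the GSK PKIS dataset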
# T2 sequence (whole entry): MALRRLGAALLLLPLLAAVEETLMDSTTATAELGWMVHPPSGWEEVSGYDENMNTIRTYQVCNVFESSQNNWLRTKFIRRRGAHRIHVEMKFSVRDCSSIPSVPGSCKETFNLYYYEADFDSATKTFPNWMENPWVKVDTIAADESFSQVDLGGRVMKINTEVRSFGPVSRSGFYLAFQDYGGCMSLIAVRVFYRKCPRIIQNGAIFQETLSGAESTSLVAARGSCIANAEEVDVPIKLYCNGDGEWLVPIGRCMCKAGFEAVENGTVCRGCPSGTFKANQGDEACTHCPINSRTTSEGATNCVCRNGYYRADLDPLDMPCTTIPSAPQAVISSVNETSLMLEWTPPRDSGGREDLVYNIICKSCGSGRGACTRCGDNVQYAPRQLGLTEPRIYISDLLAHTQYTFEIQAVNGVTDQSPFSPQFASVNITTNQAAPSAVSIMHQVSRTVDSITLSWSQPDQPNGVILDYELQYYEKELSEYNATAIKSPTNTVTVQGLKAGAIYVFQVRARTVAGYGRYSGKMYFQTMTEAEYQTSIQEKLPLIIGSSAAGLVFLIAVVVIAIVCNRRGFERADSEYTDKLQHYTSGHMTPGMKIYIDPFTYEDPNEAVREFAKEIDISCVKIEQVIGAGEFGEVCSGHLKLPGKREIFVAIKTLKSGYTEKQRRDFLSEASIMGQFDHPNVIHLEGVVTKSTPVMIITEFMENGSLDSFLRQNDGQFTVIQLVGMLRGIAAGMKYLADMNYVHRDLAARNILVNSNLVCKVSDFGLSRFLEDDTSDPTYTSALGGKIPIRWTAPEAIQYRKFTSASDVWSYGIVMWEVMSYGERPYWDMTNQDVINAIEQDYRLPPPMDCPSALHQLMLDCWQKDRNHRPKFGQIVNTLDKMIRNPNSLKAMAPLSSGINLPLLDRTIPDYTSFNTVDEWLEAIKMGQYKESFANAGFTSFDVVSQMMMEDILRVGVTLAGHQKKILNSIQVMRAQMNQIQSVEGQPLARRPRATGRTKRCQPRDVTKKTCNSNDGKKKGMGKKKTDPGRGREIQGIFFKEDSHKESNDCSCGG
# Chain of Epidermal growth factor receptor (Homo sapiens), P00533 [L858R,T790M] (P00533 whole entry T790M/L858R, looked up): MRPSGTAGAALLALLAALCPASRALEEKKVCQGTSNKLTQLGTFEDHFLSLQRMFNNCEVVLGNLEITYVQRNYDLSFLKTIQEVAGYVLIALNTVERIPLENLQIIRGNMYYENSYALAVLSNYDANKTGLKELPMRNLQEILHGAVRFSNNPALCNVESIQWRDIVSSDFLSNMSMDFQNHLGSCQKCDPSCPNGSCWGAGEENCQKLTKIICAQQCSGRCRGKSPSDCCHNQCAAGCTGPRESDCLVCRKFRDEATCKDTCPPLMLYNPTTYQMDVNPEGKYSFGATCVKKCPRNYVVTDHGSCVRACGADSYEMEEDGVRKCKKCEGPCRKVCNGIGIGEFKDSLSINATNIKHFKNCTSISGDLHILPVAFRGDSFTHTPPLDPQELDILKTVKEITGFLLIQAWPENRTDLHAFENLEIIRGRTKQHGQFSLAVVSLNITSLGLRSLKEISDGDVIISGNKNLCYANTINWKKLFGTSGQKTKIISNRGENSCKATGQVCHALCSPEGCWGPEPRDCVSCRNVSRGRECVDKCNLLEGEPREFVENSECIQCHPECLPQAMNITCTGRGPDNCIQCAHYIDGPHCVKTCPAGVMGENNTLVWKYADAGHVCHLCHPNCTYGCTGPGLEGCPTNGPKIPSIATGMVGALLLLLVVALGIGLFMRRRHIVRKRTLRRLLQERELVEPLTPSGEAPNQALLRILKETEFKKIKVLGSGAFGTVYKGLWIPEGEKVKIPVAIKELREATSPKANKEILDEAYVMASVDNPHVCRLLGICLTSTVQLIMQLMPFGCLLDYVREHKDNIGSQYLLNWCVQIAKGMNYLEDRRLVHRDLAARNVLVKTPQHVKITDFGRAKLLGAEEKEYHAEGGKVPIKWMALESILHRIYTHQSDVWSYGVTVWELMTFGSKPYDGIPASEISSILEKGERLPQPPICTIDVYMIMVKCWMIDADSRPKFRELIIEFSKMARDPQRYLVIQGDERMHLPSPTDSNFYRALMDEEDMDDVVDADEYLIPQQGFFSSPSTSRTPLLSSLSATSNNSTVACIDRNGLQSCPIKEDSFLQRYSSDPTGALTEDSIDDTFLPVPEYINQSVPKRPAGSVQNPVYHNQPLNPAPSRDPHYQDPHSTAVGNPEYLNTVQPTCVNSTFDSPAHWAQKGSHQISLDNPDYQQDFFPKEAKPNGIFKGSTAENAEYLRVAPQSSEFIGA
# Chain of Ephrin type-A receptor 4 (Homo sapiens) (P54764 whole entry): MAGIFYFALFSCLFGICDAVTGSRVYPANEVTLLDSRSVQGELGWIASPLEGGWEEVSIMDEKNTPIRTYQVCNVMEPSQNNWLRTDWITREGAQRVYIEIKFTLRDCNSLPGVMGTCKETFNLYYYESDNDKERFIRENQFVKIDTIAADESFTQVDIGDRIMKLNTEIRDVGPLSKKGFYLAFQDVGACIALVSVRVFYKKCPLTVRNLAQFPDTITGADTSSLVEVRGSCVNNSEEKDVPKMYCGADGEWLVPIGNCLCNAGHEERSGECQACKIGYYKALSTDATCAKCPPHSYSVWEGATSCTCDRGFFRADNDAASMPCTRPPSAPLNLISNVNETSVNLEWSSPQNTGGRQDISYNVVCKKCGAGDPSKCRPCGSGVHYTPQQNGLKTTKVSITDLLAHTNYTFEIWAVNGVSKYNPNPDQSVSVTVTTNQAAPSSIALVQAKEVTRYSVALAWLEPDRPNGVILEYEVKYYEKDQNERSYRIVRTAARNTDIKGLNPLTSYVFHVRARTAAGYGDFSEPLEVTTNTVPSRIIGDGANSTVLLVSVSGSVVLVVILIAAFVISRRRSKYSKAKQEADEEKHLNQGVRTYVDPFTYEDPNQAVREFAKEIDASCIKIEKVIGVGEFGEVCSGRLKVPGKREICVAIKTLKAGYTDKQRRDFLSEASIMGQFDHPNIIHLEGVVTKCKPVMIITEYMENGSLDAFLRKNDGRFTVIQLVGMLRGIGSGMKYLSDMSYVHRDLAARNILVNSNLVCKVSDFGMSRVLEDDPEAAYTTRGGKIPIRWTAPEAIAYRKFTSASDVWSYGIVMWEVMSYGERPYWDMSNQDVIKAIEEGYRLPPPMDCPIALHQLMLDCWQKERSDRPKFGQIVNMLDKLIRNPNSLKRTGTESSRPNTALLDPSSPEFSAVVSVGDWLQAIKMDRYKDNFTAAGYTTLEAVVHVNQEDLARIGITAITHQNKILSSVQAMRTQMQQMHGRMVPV
# Chain of Epidermal growth factor receptor (Homo sapiens), P00533 [T790M] (P00533 whole entry T790M): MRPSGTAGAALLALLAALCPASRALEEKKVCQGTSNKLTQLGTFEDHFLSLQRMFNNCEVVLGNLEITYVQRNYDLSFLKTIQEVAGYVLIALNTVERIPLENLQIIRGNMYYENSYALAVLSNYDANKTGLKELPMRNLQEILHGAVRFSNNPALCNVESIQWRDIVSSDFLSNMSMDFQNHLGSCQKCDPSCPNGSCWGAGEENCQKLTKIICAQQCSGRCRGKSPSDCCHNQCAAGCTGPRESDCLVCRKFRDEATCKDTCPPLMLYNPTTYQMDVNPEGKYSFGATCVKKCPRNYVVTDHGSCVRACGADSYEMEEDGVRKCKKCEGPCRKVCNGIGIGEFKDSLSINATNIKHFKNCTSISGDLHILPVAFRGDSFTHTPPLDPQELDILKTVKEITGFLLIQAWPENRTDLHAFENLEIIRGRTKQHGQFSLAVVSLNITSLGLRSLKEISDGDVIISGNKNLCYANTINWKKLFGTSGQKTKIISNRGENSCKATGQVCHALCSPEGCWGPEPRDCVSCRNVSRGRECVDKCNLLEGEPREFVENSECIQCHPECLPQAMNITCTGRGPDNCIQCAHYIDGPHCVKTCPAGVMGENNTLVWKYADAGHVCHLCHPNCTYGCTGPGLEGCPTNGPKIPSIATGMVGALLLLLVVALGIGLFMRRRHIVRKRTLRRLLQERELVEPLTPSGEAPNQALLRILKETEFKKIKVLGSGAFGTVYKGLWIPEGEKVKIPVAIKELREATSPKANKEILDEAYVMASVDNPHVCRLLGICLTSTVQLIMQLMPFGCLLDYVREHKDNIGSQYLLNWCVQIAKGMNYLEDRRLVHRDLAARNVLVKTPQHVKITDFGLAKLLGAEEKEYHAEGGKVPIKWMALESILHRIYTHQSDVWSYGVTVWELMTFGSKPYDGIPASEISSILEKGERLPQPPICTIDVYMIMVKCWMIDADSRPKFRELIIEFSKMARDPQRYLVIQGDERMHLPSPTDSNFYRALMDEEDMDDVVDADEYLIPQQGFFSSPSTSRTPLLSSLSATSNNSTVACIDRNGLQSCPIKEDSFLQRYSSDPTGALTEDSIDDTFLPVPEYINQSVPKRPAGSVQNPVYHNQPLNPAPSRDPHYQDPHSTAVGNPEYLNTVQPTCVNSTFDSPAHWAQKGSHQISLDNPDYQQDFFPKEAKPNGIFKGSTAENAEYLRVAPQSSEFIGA
# Chain of Ephrin type-A receptor 2 (Homo sapiens) (P29317 whole entry): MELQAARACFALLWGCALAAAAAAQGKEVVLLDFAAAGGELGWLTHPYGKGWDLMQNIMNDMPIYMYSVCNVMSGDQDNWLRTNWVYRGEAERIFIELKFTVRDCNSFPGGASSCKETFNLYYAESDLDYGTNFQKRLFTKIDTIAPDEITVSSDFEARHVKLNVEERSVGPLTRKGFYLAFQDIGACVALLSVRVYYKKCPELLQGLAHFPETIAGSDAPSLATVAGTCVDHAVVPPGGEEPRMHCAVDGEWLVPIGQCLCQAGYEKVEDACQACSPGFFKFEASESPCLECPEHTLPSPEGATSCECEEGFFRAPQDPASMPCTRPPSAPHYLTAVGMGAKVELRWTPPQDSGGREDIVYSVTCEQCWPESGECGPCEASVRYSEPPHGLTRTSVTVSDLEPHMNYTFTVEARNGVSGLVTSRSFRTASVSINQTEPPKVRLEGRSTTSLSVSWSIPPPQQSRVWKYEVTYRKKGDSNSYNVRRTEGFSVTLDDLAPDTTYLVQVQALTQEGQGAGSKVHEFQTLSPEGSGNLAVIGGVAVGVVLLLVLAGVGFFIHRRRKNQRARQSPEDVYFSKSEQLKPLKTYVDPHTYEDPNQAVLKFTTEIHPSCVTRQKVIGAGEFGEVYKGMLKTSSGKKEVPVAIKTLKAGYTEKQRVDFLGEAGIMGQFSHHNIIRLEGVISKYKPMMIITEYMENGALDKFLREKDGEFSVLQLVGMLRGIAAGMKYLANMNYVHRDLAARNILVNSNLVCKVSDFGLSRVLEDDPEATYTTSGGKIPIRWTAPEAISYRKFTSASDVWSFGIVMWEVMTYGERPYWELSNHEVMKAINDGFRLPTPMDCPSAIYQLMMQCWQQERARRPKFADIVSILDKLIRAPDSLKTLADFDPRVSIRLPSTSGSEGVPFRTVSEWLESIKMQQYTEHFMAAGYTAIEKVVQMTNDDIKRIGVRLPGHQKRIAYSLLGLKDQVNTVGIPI
Structure (SMILES),inhibition [1] [%],inhibition [2] [%],inhibition [3] [%],inhibition [4] [%],inhibition [5] [%],inhibition [6] [%],inhibition [7] [%],inhibition [8] [%],inhibition [9] [%],inhibition [10] [%]
CCn1c(-c2nonc2N)nc2cncc(C(=O)N3CCNCC3)c21,3.72,0.98,3.56,1.29,1.16,3.57,2.79,9.14,11.3,10.1
CC1=C(C(=O)Nc2ccc3[nH]ncc3c2)C(c2ccc(F)cc2)NC(=O)N1 (stereo not drawn),0.87,-2.35,-1.39,-2.91,-2.18,2.51,2.14,4.19,4.52,2.76
COC(=O)Nc1nc2cc(Oc3ccc(NC(=O)Nc4cccc(C(=O)O)c4)cc3)ccc2[nH]1,0.98,-0.04,1.58,-2.05,-4.67,-2.34,-2.49,4.23,5.32,0.25
O=C1NC(=O)C(c2ccc(Cl)cc2)=C1Nc1ccc(Cl)c(C(=O)O)c1,-1.21,-0.4,-1.38,-2,-1.26,-3.17,-3.69,-6.1,-6.97,-0.68
NS(=O)(=O)c1cccc(-c2ccc3c(NC(=O)C4CC4)n[nH]c3c2)c1,-1.45,-1.29,3.22,-4.33,-3.03,-5.8,-2.02,-5.25,-5.49,-1.84
CS(=O)(=O)Nc1ccc(N/C=C2\C(=O)Nc3ccccc32)cc1,-1.95,0.26,-4.58,-2.34,-1.5,-5.95,-4.36,-6.81,-2.53,-6.42
Cn1cc(C=C2C(=O)Nc3cccnc32)c2ccccc21,,,,1.74,0.79,2.31,4.83,5.07,6.23,3.99
N#Cc1c(NC(=O)c2cccc3ccccc23)sc2c1CCCC2,,,,-4.77,-1.43,2.05,4.38,6.92,2.64,5.23
CC1=C(C(=O)Nc2ccc3[nH]ncc3c2)C(c2ccc3ccccc3c2)CC(=O)N1 (stereo not drawn),3.65,4.92,23.5,-0.93,0.37,3.77,6.3,6.86,10.2,7.74
NCc1ccc(-c2nc(-c3ccc(Cl)c(O)c3)c(-c3ccncc3)[nH]2)cc1,0.46,0.24,5.04,2.14,8.19,3.13,2.67,4.74,21.9,-0.39
Cc1ccc(NC(=O)c2ccnc(N3CCCC3)c2)cc1-c1ccc(C(=O)NCC2CC2)cc1,0.9,-0.13,2.67,-2.27,-2.02,-0.85,-0.25,7.04,5.58,4.55
NC(=O)c1ccc(-c2nc(-c3ccccn3)c(-c3ccc4c(c3)OCO4)[nH]2)cc1,1.62,3.52,-0.97,-0.18,-0.13,3.83,1.89,7.63,7.96,6.11
CS(=O)(=O)CCN(CC#N)Cc1ccc(-c2ccc3ncnc(Nc4ccc(OCc5cccc(F)c5)c(Cl)c4)c3c2)o1,5.17,-1.28,0.73,-5.85,-5.32,-2.74,-2.11,1.75,5.59,6.06
COc1cc2c(cc1Nc1nc(N3CCc4ccccc43)c3cc[nH]c3n1)N(C(=O)CN(C)C)CC2,2.36,3.77,9.23,2.22,2.11,2.13,0.93,3.39,6.36,2.81
O=C1NC(=O)C(c2ccccc2Cl)=C1Nc1cccc(O)c1,0.02,0.56,1.35,2.61,1.5,2.51,2.67,5.56,2.36,5.61
Cc1cc(O)cc(C)c1/C=C/c1cncc(-c2nn[nH]n2)c1,3.37,2.15,2.05,39.5,84.4,12.4,34.8,37.4,87.6,15.1
CS(=O)(=O)CCNCc1ccc(-c2ccc3ncnc(Nc4ccc(OCc5ccccc5)c(Cl)c4)c3c2)o1,17.8,-1.01,2.45,-2.92,-2.31,-2.51,1.66,1.26,9.95,5.36

Structure (SMILES),inhibition [1] [%],inhibition [2] [%],inhibition [3] [%],inhibition [4] [%],inhibition [5] [%],inhibition [6] [%],inhibition [7] [%],inhibition [8] [%],inhibition [9] [%],inhibition [10] [%]
Cc1cccc(-c2n[nH]cc2-c2ccc3ncccc3n2)n1,-0.3,-1.54,-0.13,-2.12,-2.51,0.6,3.6,3.45,4.46,1.55
CCn1c(-c2nonc2N)nc2c(N3CCCC3)nccc21,-1.06,0.11,0.62,-5.01,-4.35,-5.79,-2.29,-6.53,-8.11,-2.18
Cc1nnc(-c2ccc(C)c(-c3ccc(C(=O)Nc4cccc(C#N)c4)cc3)c2)o1,2.44,0.19,2.34,-0.29,-0.3,4.6,2.95,6.99,4.3,5.86
COc1ccc(-c2ccncc2)cc1C(N)=O,2.61,3.26,3.22,0.83,0.98,2.75,4.65,6.67,8.05,5.39
CC1=C(C(=O)Nc2ccc3[nH]ncc3c2)C(c2ccc(Cl)c(Cl)c2)CC(=O)N1 (stereo not drawn),0.85,2.39,12.1,-0.63,0.57,3.06,2.8,6.53,4.28,7.7
COc1cc2ncn(-c3cc(O[C@H](C)c4ccccc4Cl)c(C(N)=O)s3)c2cc1OC,6.04,3.14,6.52,5.44,6.5,3.58,14.3,18.9,26.8,16.6
Nc1nc(-c2ccccn2)c(-c2ccc3ncccc3n2)s1,1.67,2.24,1.13,0.85,0.89,2.58,3.28,7.9,8.8,5.32
CCn1c(-c2nonc2N)nc2ccncc21,0.29,-1.07,-0.45,1.93,1.77,0.73,-0.12,5.04,-7.03,-0.84
O=C1Nc2ccc(C(=O)c3ccco3)cc2C1=Cc1cc(Cl)c(O)c(Cl)c1,1.86,1.63,4.94,-2.48,-0.21,2.92,6.1,8.25,14.3,10.7
CS(=O)(=O)CCNCc1nc(-c2ccc3ncnc(Nc4ccc(F)c(Cl)c4)c3c2)cs1,,,,2.15,1.65,2.83,4.56,11.7,21,13.7
CCn1c(-c2nonc2N)nc2c(C#CC(C)(C)O)nc(OC[C@@H](N)c3ccccc3)cc21,-1.79,-0.23,0.54,-1.19,0.2,-1.62,7.71,-5.47,6.31,5
COc1cc(C=NNc2ncnc3c2cnn3-c2ccccc2)ccc1O,2.02,3.12,13.3,3.61,11.4,4.47,8.46,10.2,17.1,9.57
Fc1cccc(COc2ccc(Nc3ncnc4sc(-c5cccs5)cc34)cc2Cl)c1,,,,-3.04,-2.75,-3.5,-1.54,-0.88,2.82,5.23
CC(C)=Cc1cccc2c1/C(=N/Nc1ccc(S(N)(=O)=O)cc1)C(=O)N2,1.05,2.29,2.58,0.83,3.1,2.78,3.12,4.39,11,1.72
COc1ccc(-c2nn3ncccc3c2-c2ccnc(Nc3ccc(Cl)c(C(F)(F)F)c3)n2)cc1,3.31,0.9,4.78,0.97,0.97,3.2,3.4,6.57,10.2,3.9
COc1ccc(-c2coc3ncnc(N)c23)cc1,-0.41,3.68,1.07,1.21,1.62,2.58,3.4,7.51,3.15,4.53
CCn1c(-c2nonc2N)nc2c(C#CC(C)(C)O)nc(CN3CCCC3)cc21,-1.46,-1.08,0.28,-1.52,-2.75,-2.69,1.11,-7.89,-5.06,-4.91
